Our source for the outcome and AC50 values is PubChem BioAssay (EPA / NIEHS).

Activity calls are given as the source filed them. The calls were made as follows: active = hit-call score of the fitted dose curve at least 0.9, where 1 is the maximum; inactive = score below 0.9.

Read-out in the assay: Cyclin D1 (CCND1), CCND1 (gene 595)
The assay can be described thus: LTEA_HepaRG_CCND1: Life Technologies and Expression Analysis (LTEA) Assay for Cyclin D1 (CCND1) using HepaRG (AID 2283451).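 As to AC50: TaqMan qRT-PCR transcript level normalised to ACTB GAPDH and POLR2A housekeeping genes.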 The conditions noted are these: mRNA level, 48 h; actives raise or lower the signal. As to the method: LTEA_HepaRG is a cell based, multiplexed-readout assay that uses HepaRG, a human liver cell line, with measurements taken at 48 hours after chemical dosing on a 96-well plate.LTEA_HepaRG_CCND1 is one of 102 assay component(s) measured in the LTEA HepaRG cell culture assay. It is a marker of Cell proliferation, survival, death.Data from the assay component LTEA_HepaRG_CCND1 was analyzed into 1 endpoint. This assay endpoint, LTEA_HepaRG_CCND1, was analyzed with bidirectional fitting relative to DMSO as the negative control and baseline of activity. Using a type of inducible reporter, measures of mRNA induction for gain or loss-of-signal activity can be used to understand regulation of transcription factor activity. To generalize the intended target to other relatable targets, this assay endpoint is annotated to the cell cycle intended target family, where the subfamily is Cell proliferation, survival, death.
A total of 1060 chemcials from the ToxCast library were tested in eight-point concentration-response experiments. Cell culture and cytotoxicity assays were conducted at Thermo Fisher Scientific's Custom Services facility (Madison, WI). A single lot of human HepaRG cells (Thermo Fisher Scientific, Frederick, MD) was used for the cell culture experiments. 96-well format collagen type I coated plates of human HepaRG cells were prepared using established methods. Briefly, cryopreserved HepaRG cells were thawed, plated at a density of approximately 100,000 cells/well in HepaRG Thaw, Plate, and General Purpose media (HPRG770, Thermo Fisher Scientific), and incubated for 48 hours. 0.5% DMSO was selected as vehicle control to balance the requisite need of DMSO in HepaRG cultures to maintain differentiation (for example, baseline metabolism, proportions of hepatocytes vs. cholangiocytes), while enabling further hepatic receptor pathway activation (for example, PXR and CAR) in response to chemical exposure. 48 hours after plating, the culture medium was replaced with HepaRG Serum-Free Incudtion Media. Cells were exposed to each test chemical in duplicate and maintained in CO2 incubators for another 48 hours. Chemical plates were thawed to room temperature and 200x concentrations of treatment groups were prepared. 8-point conentration-reponse curves were made with the highest exposure at 100 uM, followed by half-log dilutions, all in 0.5% DMSO. Each test plate contained variouse controls, induction positive controls (1mM phenobarbital), cytotoxicity positive controls ([…] aflatoxin B1), vehicle controls (0.5% DMSO), and total lysis controls (0.5% DMSO). Cell morphology images were taken using an Essen IncuCyte FLR automated microscope, with six 96-well plates imaged in about 24 minutes. Images were captured and exported and JPEG files. Spent culture media was transfered to black-well plates for the LDH assay, and remaining media was sorted at -80 C for later use. Cells were treated with RLT buffer and frozen until shipped for gene expression analysis. Total RNA was isolated from the cell suspension in 75 uL of Buffer RLT (Qiagen, Germantown, MD 20874) by Quintiles/Expression Analysis (Durham, NC) using a custom isolation procedure. Total RNA from each plate well was transferred to a preamplification plate. Fluidigm's 96.96 Dynamic ArrayTM (Fluidigm, Amsterdam, the Netherlands) technology was used for gene expression analyses by quantitative reverse transcription polymerase chain reaction (qRT-PCR, performed by Quintiles/Expression Analysis, Durham, NC)89. Standard TaqManTM Assays (Applied Biosystems/ThermoFisher Scientific, Foster City, CA) were used to assess the expression of 93 genes selected based on their selectivity and sensitivity to important hepatic receptors known to be modulated by environmental chemicals; importance in human hepatocyte functionality; and hepatotoxicity. […]
For the molecule `CCC(C)(C)C1CCC(O)CC1` (stereo not given), the molecule was called inactive.

Broadly, the AC50 is the midpoint of the concentration-response curve, whichever way the signal moves. Take `CCc1ccc(CCOc2ccc(CC3SC(=O)NC3=O)cc2)nc1` (stereo not given): the AC50 was 50 µM (active). Regarding `CC1=C(/C=C/C(C)=C/C=C/C(C)=C/C(=O)O)C(C)(C)CCC1`, the molecule was called inactive.

Consider `c1ccc2c(c1)Cc1ccccc1-2`, for which the molecule was classed as inactive. With `OCCC(F)(F)C(F)(F)C(F)(F)C(F)(F)C(F)(F)C(F)(F)C(F)(F)C(F)(F)F`, the outcome was inactive. Turning to `CCCCC(CC)COC(=O)CCCCC(=O)OCc1ccccc1` (stereo not given), the outcome was inactive. `CC(C)(C)c1ccc(O)c(C(C)(C)C)c1`: the molecule was called inactive. Regarding `CCCOc1sc(C(=O)N2CCC(c3cc(CN)ccc3F)CC2)c(C)c1Br`, the call was inactive. Take `Cc1oc(-c2ccccc2)nc1CCOc1ccc(C[C@H](Nc2ccccc2C(=O)c2ccccc2)C(=O)O)cc1`: the AC50 is 23.6 µM (active). Take `Cc1cc(C)c(O)c(C)c1`: the call was inactive.

For the molecule `CC(C)(C)c1cc(C(C)(C)C)c(O)c(C(C)(C)C)c1`, the molecule was called inactive.

For `C[C@@H]1C[C@H]2[C@@H]3CCC4=CC(=O)C=C[C@]4(C)[C@@]3(F)[C@@H](O)C[C@]2(C)[C@@]1(O)C(=O)COP(=O)(O)O`, the outcome was inactive. Still for that read-out and setting: under `ClC1=C(Cl)C(Cl)(Cl)C(Cl)=C1Cl` stands “inactive”; under `CCCCCCCCCCCCN1CCCC1=O`, “inactive”. Take `COCC(C)O` (stereo not given): the outcome was inactive.

`O=c1c(-c2ccc(O)cc2)coc2cc(O)ccc12`: the molecule was classed as inactive.

In the case of `CCCOC(=O)c1ccc(O)cc1`, the call was inactive. `CCCCOCCO`: the molecule was classed as inactive. On to `CCCCCCCCC(=O)O`, for which the result was inactive. As for `O=[N+]([O-])c1ccc(O)cc1`, the molecule was called inactive. Turning to `COC(=O)CCCCC(=O)OC`, the molecule was classed as inactive.

For `CCOC(=O)CC(O)(CC(=O)OCC)C(=O)OCC`, the result was inactive.

Turning to `CCc1nn(C2CCCCC2)c2cc(C3(C#N)CCC(C(=O)O)CC3)ccc12` (stereo not given), the AC50 is 19.5 µM (active). For the molecule `OC1CCCCC1`, the outcome was inactive. As to `CC[C@H](c1ccc(O)cc1)[C@@H](CC)c1ccc(O)cc1`, the AC50 was 77 µM (active). For the molecule `CCCCCCCCCCCCCCCS(=O)(=O)Oc1ccccc1`, the result was inactive. Turning to `OCCC(F)(F)C(F)(F)C(F)(F)C(F)(F)C(F)(F)C(F)(F)F`, the molecule was called inactive. For the molecule `c1ccc2c(c1)ccc1ccccc12`, the outcome was inactive. Consider `CCCCC(CC)COC(=O)CCCCC(=O)OCC(CC)CCCC` (stereo not given), for which the molecule was called inactive. For the molecule `Nc1cccc2c(N)cccc12`, the molecule was classed as inactive.

`OC1CCC(C2CCCCC2)CC1` (stereo not given): the outcome was inactive.

Consider `NC(=O)N(O)[C@@H]1C=C[C@H](Oc2cccc(Oc3ccc(F)cc3)c2)C1`, for which the AC50 was 84.1 µM (active).

Regarding `CC(=O)NC1(c2cccc(F)c2)CCN(CC[C@@]2(c3ccc(Cl)c(Cl)c3)CN(c3ccccc3)C(=O)CO2)CC1`, the molecule was classed as inactive. Regarding `CC(C)(C)c1cccc(C(C)(C)C)c1O`, the result was inactive.

In the case of `CC(C)CCCCCCOC(=O)CCCCC(=O)OCCCCCCC(C)C`, the molecule was classed as inactive. As for `CN1CCC[C@H]1c1cccnc1`, the call was inactive. The same measure, in the same setting: under `CCCCCCCCCCCCc1ccccc1S(=O)(=O)O` stands “inactive”. With `c1ccc2cc3c(ccc4ccccc43)cc2c1`, the AC50 is 9.56 µM (active).

As to `Oc1cc2ccccc2c2ccccc12`, the result was inactive.

For `CC[C@H](C)[C@@H](C(=O)O)n1sc2ccccc2c1=O`, the result was inactive.
